Assay results: PubChem BioAssay (NCI)
Compounds without any hit were thinned out: in the full panel of roughly 83,000, 20% have a hit.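 Interpretation: 100, growth as untreated; towards 0, rising growth inhibition; 0, no net growth; 0 to -100, cell death. Compounds scoring below 10 were considered active.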 A number with no mark means an inactive call. The source made the active and inactive calls.

Legend:
Experiment in all cases: NCI-60 one-dose screen, 48 h (100 = growth as untreated, 0 = no growth, -100 = all killed)
Details in all cases: 10 µM
NCI-H226 lung = tested on: NCI-H226 lung
NCI-H322M lung = tested on: NCI-H322M lung
HOP-62 NSCLC = tested on: HOP-62 NSCLC
NCI-H460 lung = tested on: NCI-H460 lung
HOP-92 NSCLC = tested on: HOP-92 NSCLC
NCI-H522 lung = tested on: NCI-H522 lung
A549/ATCC NSCLC = tested on: A549/ATCC NSCLC
786-0 renal = tested on: 786-0 renal
COLO 205 colon = tested on: COLO 205 colon

SMILES	growth (NCI-H226 lung)	growth (NCI-H322M lung)	growth (HOP-62 NSCLC)	growth (NCI-H460 lung)	growth (HOP-92 NSCLC)	growth (NCI-H522 lung)	growth (A549/ATCC NSCLC)	growth (786-0 renal)	growth (COLO 205 colon)
COc1ccccc1Cn1cc2c(c1-c1ccccc1)CCc1cnoc1-2	59.9%	35.1%	34.7%	10.7%	53.1%	42.1%	46.6%	33.5%	19.6%
CCCCc1ccc(NC(=O)N(CCCl)N=O)cc1	91.2%	96.8%	90.8%	102%	105%	97%		94.2%	101%
O=C(/C=C/c1nnc2n(Cc3ccccc3)c(=O)c3c4c(sc3n12)CCCC4)c1ccccc1	102%	107%	92.4%	104%	77.1%	-3.27% (active)	104%	83.8%	78.6%
Cc1nc2ccc(-n3c(-c4ccc(Cl)cc4)nc4ccccc4c3=O)cc2n1Cc1ccccc1	87.8%	96.5%	81.9%	102%	80.3%	74.2%	79.6%	105%	93.8%
FC(F)(F)c1ccc(-c2nc(-c3nc4cc(Cl)c(Cl)cc4[nH]3)c3ccccn23)cc1	55.2%	61.2%	64%	60.4%	37.9%	74.8%	62%	56.3%	87.1%
COc1ccc(-c2cn[nH]c2-c2cc(OC)c(OC)c(OC)c2)cc1	56.7%	26.4%	45.2%	3.25% (active)	-5.63% (active)	-17.9% (active)	21.2%	-4.65% (active)	-68% (active)
COc1cc(-c2cc(-c3ccc(C)cc3)nc3nc(N)[nH]c(=O)c23)ccc1Oc1ccnc2cc(Cl)ccc12	73.3%	80.6%	98.4%	96%	70.4%	92.5%	78.7%	98.1%	107%
COc1cc(C2C=C(c3ccc(Cl)c(Cl)c3)N=C3SC(C)=CN32)cc(OC)c1OC (stereo unspecified)	50.5%	81.8%	91.1%		81.9%	57.2%		85.6%	81.3%
Cc1cc(C)c(C(=O)OC(C)CNC2CCCCC2)c(C)c1 (stereo unspecified)	99.6%	95.4%	85.7%	98%	51.9%	99.4%	102%	93.2%	96.8%
C#CCNCCN1C(=O)c2ccc3c4c(ccc(c24)C1=O)C(=O)N(CCNCC#C)C3=O	20.9%	28.7%	48.4%	12.8%	91.2%	26.3%	29.2%	43.1%	-77.3% (active)
Nc1ccc2c(c1)Cc1cc(N)c(Cl)cc1-2	107%	88.1%	109%	105%	76.4%	92.2%	88.2%	97.7%	105%
C#CCn1c(-c2cccc(OCCCCl)c2)nc2c1c(=O)n(C)c(=O)n2C	62.5%	92.1%	81.4%	93.5%	49.9%	52%	92%	86.5%	96.8%
CC(=O)Oc1c(C)c(C)c2c(c1C)CCC(C)(CC(=O)OCCCCCCCCCCC[P+](c1ccccc1)(c1ccccc1)c1ccccc1)O2 (stereo unspecified)	13.2%	13.7%	-84.7% (active)	-46.5% (active)	-85.4% (active)	-78.5% (active)	-72% (active)	-92% (active)	-73.9% (active)
COc1ccc(COC(=O)CC(C)C)cc1	95.1%	101%	106%	108%	99%	79.1%	89.5%	94.4%	109%
COc1cc(-c2cc(-c3cc(OC)c(OC)c(OC)c3)nc3nc(N)[nH]c(=O)c23)ccc1Oc1ccnc2cc(Cl)ccc12	76%	37.5%	29.8%	13.8%	6.33% (active)	29.9%	32.3%	51.4%	105%
COc1cc(NS(C)(=O)=O)ccc1Nc1c2ccc(Cl)cc2nc2c(OC)cccc12	-37.4% (active)	57.5%	-14.3% (active)	-46.9% (active)	14.5%	-6.02% (active)		-39.5% (active)	34.3%

SMILES	growth (NCI-H226 lung)	growth (NCI-H322M lung)	growth (HOP-62 NSCLC)	growth (NCI-H460 lung)	growth (HOP-92 NSCLC)	growth (NCI-H522 lung)	growth (A549/ATCC NSCLC)	growth (786-0 renal)	growth (COLO 205 colon)
Nc1c(CNCc2nnn(Cc3ccccc3)c2N)nnn1Cc1ccccc1	100%	100%	98.9%	103%	90.3%	102%	101%	102%	114%
CCCCn1c(=O)[nH]c2c(c1=O)C(c1ccc(Cl)cc1)c1c([nH]c(=O)n(CCCC)c1=O)N2	96.3%	91.6%	90.4%		90.4%	83.3%	87.8%	93.4%	105%
Cc1ccc(S(=O)(=O)Oc2ccccc2-c2ccccc2)cc1	53.5%	47.9%	42%	9.27% (active)	33%	15%	42.4%	38.4%	8.93% (active)
COc1cc(C2C=C(c3ccc(Cl)cc3)N=C3SC(C)=CN32)cc(OC)c1OC (stereo unspecified)	96.9%	97.3%	109%	102%	95.2%	69.9%	83.8%	89.5%	109%
CCCCCCCCCCCC(c1ccccc1)N(C)C (stereo unspecified)	97.2%	103%	119%	105%	74.2%	103%	97.5%	104%	101%
O=[N+]([O-])c1cc2ncccc2c2ncccc12	96.3%	80.3%	137%	66.9%	109%	15.8%	88.4%	110%	95.6%
O=C1/C(=C/c2ccc(O)cc2)Cc2ccc(Cl)cc21	68.1%	84.9%	95.3%	84.4%	77.3%	-38.8% (active)	85.9%	92.2%	120%
Cc1cc(OI)c(C(C)C)cc1-c1cc(C(C)C)c(OI)cc1C	93.7%	95.9%	84.9%	106%	101%	94.5%	94.3%	103%	114%
O=C(N/N=c1/ccoc2cccnc12)N1CCN(c2ncccn2)CC1	37.6%	39.1%	24.5%	15.2%	64.2%	9.96% (active)	17.6%	40.4%	4.3% (active)
O=C(O)CN1C(=O)C=CC1=O	108%	90.9%	107%		111%	103%	108%	103%	
CN(C)c1ccc2c(c1)OC(N)=C(C#N)C2c1ccc2c(c1)CCO2 (stereo unspecified)	48.9%	51.4%	36.3%	9.76% (active)	58.8%	-6.52% (active)	21.9%	34.8%	-26% (active)
Nc1ccn([C@@H]2O[C@H](COP(=O)(O)O[C@@H]3C[C@H](n4cc(F)c(=O)[nH]c4=O)O[C@@H]3COP(=O)(O)O[C@@H]3C[C@H](n4cc(F)c(=O)[nH]c4=O)O[C@@H]3COP(=O)(O)O[C@@H]3C[C@H](n4cc(F)c(=O)[nH]c4=O)O[C@@H]3COP(=O)(O)O[C@@H]3C[C@H](n4cc(F)c(=O)[nH]c4=O)O[C@@H]3COP(=O)(O)O[C@@H]3C[C@H](n4cc(F)c(=O)[nH]c4=O)O[C@@H]3COP(=O)(O)O[C@@H]3C[C@H](n4cc(F)c(=O)[nH]c4=O)O[C@@H]3COP(=O)(O)O[C@@H]3C[C@H](n4cc(F)c(=O)[nH]c4=O)O[C@@H]3COP(=O)(O)O[C@@H]3C[C@H](n4cc(F)c(=O)[nH]c4=O)O[C@@H]3COP(=O)(O)O[C@@H]3C[C@H](n4cc(F)c(=O)[nH]c4=O)O[C@@H]3COP(=O)(O)O[C@@H]3C[C@H](n4cc(F)c(=O)[nH]c4=O)O[C@@H]3COP(=O)(O)OCCOCCOCCOCCOCCOCCO)[C@H](O)C2O)c(=O)n1 (stereo partly specified)	72.7%	83.5%	30%	6.31% (active)	71%	45%	11.7%	28.2%	36.9%
COc1ccc(C2C=C(c3ccc(Cl)c(Cl)c3)N=C3SC(C)=CN32)cc1 (stereo unspecified)	86.5%	98.7%	99.5%	101%	98.7%	77.3%	81.6%	90.7%	104%
COc1cc(C)c2sc3ccccc3c(=O)c2c1NCCN(C)C	74%	90.6%	67.7%	22.2%	19.1%	80.1%	28.8%	65.9%	16.1%
CCOC(=O)c1c(C(F)(F)F)n([O-])c2ccc(OC)cc2[n+]1=O	47.4%	58%	17.1%	18.7%	-34.7% (active)	-25.9% (active)	26.8%	42.2%	31.1%
Oc1ccc(/C=N\Nc2ccccn2)c(O)c1	41.7%	-5.61% (active)	2.96% (active)	3.15% (active)	38.1%	23.7%	26.6%	-13.2% (active)	69.1%
